38 compounds from PubChem BioAssay AID720565 (National Center for Advancing Translational Sciences (NCATS), 2013) can be followed below.

“And” between values parts separate entries of the source, which are not always exact repeats. Equal entries are not always repeated. Records with an inconclusive call do not appear. A number with no mark means an inactive call. The source made the active and inactive calls. Calls come from the whole dose curve; as a rule, active = well fitted activation curve with a large enough effect; inconclusive = small, poorly fitted or top-dose-only effect; inactive = no such curve, though single readings can be large or run the other way.
Potency is the fitted concentration of half-maximal effect.

The test is described as follows: qHTS for small molecules that induce genotoxicity in ELG1 expressing cells: Confirmatory Assay for Cherry-picked Compounds. For activation: % of control where 0% means no effect. Note: nearly all actives have a fitted effect of over 35% in size. The following applies: ELG1-luciferase reporter cells, luminescence, 16 h; series mostly up to 46.1 µM; activation: at the top concentration. In outline:
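Activation readout: ONE-Glo luciferase signal from ELG1 reporter cells, 2,000 per well, after 16 hr compound incubation at 37 C. Increased ELG1-driven luminescence reflects genetic stress.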
(qHTS replaces the single test concentration by a dilution series.)
As for `CN(C)N=Nc1ccc(/C=C2\C=Cc3ccccc32)cc1`, the Potency is 3.97 µM (active).

As for `O=C(CSc1nc2ccccc2o1)Nc1ccccc1N1CCCCCC1`, the “activation” value was -14.9%.

For `Cn1c2ccccc2c(=O)c2cc(NCCCN3CCOCC3)ccc21`, the Potency was 17.7 µM (active).

As for `Oc1cc2cc(-c3csc(-c4ccc(F)cc4)n3)cc3c2n1CCC3`, the Potency is 6.28 µM (active).

As to `COc1ccc(C2CC(c3c(O)cc(C)oc3=O)=NCCS2)c(OC)c1` (stereo not drawn), the Potency was 11.2 µM (active).

Take `O=C(Nc1ccccn1)c1sc2ccc([N+](=O)[O-])cc2c1Cl`: the Potency was 4.99 µM (active).

As for `C(=C\c1c[nH]c2ccccc12)/c1ccc2ccccc2n1`, the Potency was 0.141 µM (active).

As for `Cc1c(C(=O)Nc2nccs2)oc2ccc(Br)cc12`, the Potency was 11.2 µM (active).

Take `O=c1cc(-c2ccccc2)oc2ccc(Br)cc12`: the Potency is 11.2 µM (active).

As for `Cc1ccc2c(c1)sc1nc(=O)n(-c3ccc(Cl)c(Cl)c3)c(=O)n12`, the “activation” value was 26.4%.

Turning to `Cc1ccc(-c2nnc(SCC(=O)Nc3ccccc3F)o2)cc1`, the Potency was 115 nM (active) and 88.9 nM (active).

As to `CNC(=O)c1cc(-c2cccs2)on1`, the “activation” value is 11.9%.

For `CCOc1ccc2oc(C(=O)Nc3nccs3)c(C)c2c1`, the Potency was 2.23 µM (active).

In the case of `CCN(CC)S(=O)(=O)c1ccc(N2CCOCC2)c(NC(=O)c2[nH]c(C)c(C(C)=O)c2C)c1`, the Potency was 12.5 µM (active).

Take `COc1ccc(-c2nc(-c3cccnc3)no2)cc1`: the Potency is 3.97 µM (active).

On to `O=C(CCN1C(=O)NC2(CCCC2)C1=O)Nc1ccc(-c2nc3ccccc3s2)cc1`, for which the Potency is 0.706 µM (active).

On to `COc1ccc(C2CC(c3ccncc3)=NN2c2ccc(S(N)(=O)=O)cc2)cc1` (stereo not drawn), for which the Potency was 17.7 µM (active).

For `COc1ccc2cc(C[C@@H]3CC[C@@H](CO)O3)ccc2c1`, the Potency was 12.5 µM (active).

As to `Cc1c(OCc2ccc([N+](=O)[O-])cc2)ccc2c3c(c(=O)oc12)CCC3`, the Potency was 2.81 µM (active).

Turning to `Cc1ccc(C)c(N2CCN(C(=O)CCc3nc(-c4cccc(Cl)c4)no3)CC2)c1`, the Potency was 12.5 µM (active).

`O=C(Nc1ccccn1)c1sc2ccccc2c1Cl`: the Potency was 0.223 µM (active).

`O=c1c2ccccc2oc2c1oc1ccccc12`: the Potency was 14.1 µM (active).

Take `COc1cccc([C@@H]2Oc3ccc(OC)cc3C(=O)[C@H]2OC(=O)NS(=O)(=O)c2ccc(C)cc2)c1`: the Potency was 15.8 µM (active).

Turning to `O=S(=O)(c1ccc2ccccc2c1)N1CCN(S(=O)(=O)c2c(F)cccc2F)CC1`, the Potency was 14.1 µM (active).

`COc1cccc(/C=C/c2cnc3ccccc3n2)c1OC`: the Potency was 0.397 µM (active).

Consider `O=c1[nH]c(=O)n([C@@H]2O[C@H](CO)[C@@H](O)[C@H]2O)cc1F`, for which the Potency is 3.97 µM (active).

As to `COc1cc(/C=C(\C#N)C(=O)Nc2cccc(C(=O)O)c2)ccc1OCc1ccc(Cl)cc1`, the Potency is 8.89 µM (active).

As for `O=S(=O)(c1c(F)cccc1F)N1CCN(S(=O)(=O)c2c(F)cccc2F)CC1`, the Potency is 15.8 µM (active).

Consider `COc1ccc(OCC(=O)Nc2ccc(-c3nc4cc(C)c(C)cc4o3)cc2)cc1`, for which the Potency was 813 nM (active) and 1.12 µM (active).

`COc1cccc(NC(=O)COC(=O)c2sccc2C)c1`: the Potency is 11.2 µM (active).

With `O=C(OCC(=O)N1CCCCC1)c1cccs1`, the Potency was 14.1 µM (active).

Turning to `N#Cc1ccc(-c2ccc(-c3nc4ccccc4c(=O)[nH]3)o2)cc1`, the “activation” value was 13.4%.

With `CS(=O)c1ccc(/C=C2\C=Cc3ccccc32)cc1` (stereo not drawn), the Potency was 1.26 µM (active).

Turning to `c1ccc(-c2cc3cc4c(cc3cn2)OCO4)cc1`, the Potency is 2.81 µM (active).

`O=C(CSCC(=O)N1CCN(c2ccccc2)CC1)Nc1nc(-c2ccc(Cl)s2)cs1`: the “activation” value was -28.8%.

`Cc1cc2ncc(-c3ccccc3)nc2cc1C`: the Potency was 1.41 µM (active).

Regarding `COc1cccc(/C=C/C(=O)OCC(=O)c2ccccc2)c1OC`, the Potency is 3.53 µM (active).

Regarding `Cc1noc(C)c1-c1ccc2ncnc(NCc3ccc(F)c(F)c3)c2c1`, the Potency was 15.8 µM (active).
